Assay results as given in the supplement of paper PMC11732987, “Enantioselective OTUD7B fragment discovery through chemoproteomics screening and high-throughput optimisation” (Communications Chemistry, 2025).

Tests used:
Experiment in all cases: log2 ratio of Biotin-Ahx-Ub-VS probe labelling (fragment/DMSO); higher = less target engagement (more negative = stronger competition), active = hit call of the paper (q ≤ 0.05, log2 ratio ≤ -1)
Settings in all cases: compound concentration: 200 uM; treatment time: 3 h
ALG13 = molecular target: T1, ALG13 (UniProt Q9NP73)
T1 sequence (whole entry): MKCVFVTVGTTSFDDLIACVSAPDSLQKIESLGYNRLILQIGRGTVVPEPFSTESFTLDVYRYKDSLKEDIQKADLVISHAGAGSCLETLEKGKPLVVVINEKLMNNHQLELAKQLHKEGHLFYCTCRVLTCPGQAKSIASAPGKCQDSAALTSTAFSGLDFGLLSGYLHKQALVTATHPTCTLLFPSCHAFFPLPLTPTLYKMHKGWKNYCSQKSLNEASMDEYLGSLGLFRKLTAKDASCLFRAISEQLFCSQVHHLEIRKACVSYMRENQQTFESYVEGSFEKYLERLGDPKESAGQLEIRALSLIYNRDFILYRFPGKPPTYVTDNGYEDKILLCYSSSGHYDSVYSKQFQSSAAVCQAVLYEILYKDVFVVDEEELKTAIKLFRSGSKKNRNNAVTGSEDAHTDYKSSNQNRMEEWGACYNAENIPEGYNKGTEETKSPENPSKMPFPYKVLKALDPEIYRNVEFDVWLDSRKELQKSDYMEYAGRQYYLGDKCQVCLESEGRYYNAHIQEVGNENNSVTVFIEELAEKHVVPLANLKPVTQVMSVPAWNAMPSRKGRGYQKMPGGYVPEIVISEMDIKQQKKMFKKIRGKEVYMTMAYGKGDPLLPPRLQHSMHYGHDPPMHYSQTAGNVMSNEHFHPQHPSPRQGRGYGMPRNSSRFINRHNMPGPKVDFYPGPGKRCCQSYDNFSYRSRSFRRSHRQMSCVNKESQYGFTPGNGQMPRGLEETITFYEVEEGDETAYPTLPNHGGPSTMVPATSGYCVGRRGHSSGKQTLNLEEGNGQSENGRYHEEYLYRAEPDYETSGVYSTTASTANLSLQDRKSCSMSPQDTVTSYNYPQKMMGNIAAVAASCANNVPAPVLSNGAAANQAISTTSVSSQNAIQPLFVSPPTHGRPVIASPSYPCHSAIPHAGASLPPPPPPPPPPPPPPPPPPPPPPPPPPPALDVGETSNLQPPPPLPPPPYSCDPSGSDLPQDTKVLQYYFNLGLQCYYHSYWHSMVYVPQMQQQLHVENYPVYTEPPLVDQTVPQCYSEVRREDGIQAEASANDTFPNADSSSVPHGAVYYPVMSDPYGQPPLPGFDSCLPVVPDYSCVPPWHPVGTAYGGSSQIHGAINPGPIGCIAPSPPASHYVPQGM
How it was run: (§1)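 HEK293T lysate (495 µg per sample, in Tris/CHAPS/IGEPAL buffer with protease inhibitors) was exposed in triplicate for 3 h to fragment at 200 µM or to vehicle, then to Biotin-Ahx-Ub-VS at 0.5 µM final for 1 h. Labelled DUBs were enriched on NeutrAvidin, digested with LysC and trypsin, and analysed by diaPASEF LC-MS/MS. Spectronaut label-free quantities were normalised to the global median, and values are average log2 ratios of fragment over vehicle from an unpaired t-test. Only proteins with ≥2 unique peptides were used.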

ATXN3 = ATXN3 (UniProt P54252)
How it was run: as §1

BAP1 = molecular target: T2, BAP1 (UniProt Q92560)
T2 sequence (whole entry): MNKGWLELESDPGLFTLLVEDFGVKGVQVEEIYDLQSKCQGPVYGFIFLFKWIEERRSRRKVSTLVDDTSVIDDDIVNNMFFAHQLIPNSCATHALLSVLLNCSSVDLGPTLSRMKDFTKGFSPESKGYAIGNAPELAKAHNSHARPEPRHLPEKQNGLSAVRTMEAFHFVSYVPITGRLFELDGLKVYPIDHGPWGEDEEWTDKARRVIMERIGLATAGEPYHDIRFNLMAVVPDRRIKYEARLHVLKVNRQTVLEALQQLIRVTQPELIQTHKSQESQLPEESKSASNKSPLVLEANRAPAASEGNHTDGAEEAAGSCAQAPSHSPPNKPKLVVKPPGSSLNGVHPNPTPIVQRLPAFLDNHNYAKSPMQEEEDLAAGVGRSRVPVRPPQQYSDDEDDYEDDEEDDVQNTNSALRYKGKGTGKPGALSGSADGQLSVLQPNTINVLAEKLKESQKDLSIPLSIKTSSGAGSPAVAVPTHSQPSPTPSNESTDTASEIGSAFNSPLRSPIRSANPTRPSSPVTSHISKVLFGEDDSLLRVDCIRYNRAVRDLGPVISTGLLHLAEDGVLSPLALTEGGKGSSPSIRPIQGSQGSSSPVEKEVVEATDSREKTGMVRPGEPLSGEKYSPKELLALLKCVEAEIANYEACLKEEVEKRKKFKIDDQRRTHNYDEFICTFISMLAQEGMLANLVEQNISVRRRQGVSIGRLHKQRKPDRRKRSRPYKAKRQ
How it was run: as §1

EIF3F = EIF3F (UniProt O00303)
How it was run: as §1

EIF3H = EIF3H (UniProt O15372)
How it was run: as §1

FAM105A = molecular target: T3, FAM105A (UniProt Q9NUU6)
T3 sequence (whole entry): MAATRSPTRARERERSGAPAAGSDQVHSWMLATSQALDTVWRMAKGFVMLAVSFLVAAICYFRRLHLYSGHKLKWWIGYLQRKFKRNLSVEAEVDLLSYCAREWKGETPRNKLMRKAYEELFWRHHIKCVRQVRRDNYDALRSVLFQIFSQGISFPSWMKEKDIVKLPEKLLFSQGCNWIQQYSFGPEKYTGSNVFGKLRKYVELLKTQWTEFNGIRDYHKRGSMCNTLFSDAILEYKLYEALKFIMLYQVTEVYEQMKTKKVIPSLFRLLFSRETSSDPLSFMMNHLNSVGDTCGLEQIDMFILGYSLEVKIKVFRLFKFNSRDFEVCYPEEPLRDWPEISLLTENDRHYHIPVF
How it was run: as §1

OTUB1 = OTUB1 (UniProt Q96FW1)
How it was run: as §1

OTUD4 = molecular target: T4, OTUD4 (UniProt Q01804)
T4 sequence (whole entry): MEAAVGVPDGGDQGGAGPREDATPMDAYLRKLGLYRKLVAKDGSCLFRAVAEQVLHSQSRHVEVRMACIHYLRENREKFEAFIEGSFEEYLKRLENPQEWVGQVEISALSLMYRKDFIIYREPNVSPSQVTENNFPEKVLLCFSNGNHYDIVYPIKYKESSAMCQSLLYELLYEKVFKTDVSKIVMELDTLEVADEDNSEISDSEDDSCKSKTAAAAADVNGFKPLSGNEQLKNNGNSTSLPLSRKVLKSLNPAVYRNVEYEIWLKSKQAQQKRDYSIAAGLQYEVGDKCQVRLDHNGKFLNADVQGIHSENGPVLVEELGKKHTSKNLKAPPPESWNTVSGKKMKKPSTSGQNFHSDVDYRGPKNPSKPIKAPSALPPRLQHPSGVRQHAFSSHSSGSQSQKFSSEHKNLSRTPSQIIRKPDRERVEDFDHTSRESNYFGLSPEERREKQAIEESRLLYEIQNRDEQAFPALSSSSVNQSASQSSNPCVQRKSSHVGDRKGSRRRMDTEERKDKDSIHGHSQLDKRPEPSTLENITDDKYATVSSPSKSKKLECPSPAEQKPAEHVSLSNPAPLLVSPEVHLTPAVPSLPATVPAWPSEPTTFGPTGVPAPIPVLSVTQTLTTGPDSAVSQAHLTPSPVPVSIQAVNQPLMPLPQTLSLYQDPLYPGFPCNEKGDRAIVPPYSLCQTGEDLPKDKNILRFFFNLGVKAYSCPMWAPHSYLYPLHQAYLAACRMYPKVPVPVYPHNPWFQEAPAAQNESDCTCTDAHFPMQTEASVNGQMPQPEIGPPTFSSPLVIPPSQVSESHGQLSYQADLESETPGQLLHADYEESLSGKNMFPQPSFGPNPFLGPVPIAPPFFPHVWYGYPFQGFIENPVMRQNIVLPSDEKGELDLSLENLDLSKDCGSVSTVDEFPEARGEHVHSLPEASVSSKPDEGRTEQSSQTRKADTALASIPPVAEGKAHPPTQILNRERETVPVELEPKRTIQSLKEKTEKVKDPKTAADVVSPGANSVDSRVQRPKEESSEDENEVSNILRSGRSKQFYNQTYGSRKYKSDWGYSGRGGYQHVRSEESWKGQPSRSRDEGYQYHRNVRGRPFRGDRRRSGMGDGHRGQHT
How it was run: as §1

OTUD5 = molecular target: T5, OTUD5 (UniProt Q96G74)
T5 sequence (whole entry): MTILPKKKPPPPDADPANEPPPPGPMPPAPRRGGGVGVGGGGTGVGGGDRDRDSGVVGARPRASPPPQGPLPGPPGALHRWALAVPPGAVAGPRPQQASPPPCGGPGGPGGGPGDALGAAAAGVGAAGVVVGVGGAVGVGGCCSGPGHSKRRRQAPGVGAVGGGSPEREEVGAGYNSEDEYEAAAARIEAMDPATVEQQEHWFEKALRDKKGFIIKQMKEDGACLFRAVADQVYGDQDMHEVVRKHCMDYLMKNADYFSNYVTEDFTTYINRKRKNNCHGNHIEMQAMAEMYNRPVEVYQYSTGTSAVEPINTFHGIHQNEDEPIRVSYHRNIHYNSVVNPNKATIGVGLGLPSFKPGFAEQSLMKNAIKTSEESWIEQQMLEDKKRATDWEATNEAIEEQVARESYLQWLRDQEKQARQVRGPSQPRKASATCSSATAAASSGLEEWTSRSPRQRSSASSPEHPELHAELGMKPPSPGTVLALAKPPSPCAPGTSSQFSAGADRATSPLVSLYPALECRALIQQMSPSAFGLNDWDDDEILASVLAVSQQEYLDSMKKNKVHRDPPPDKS
How it was run: as §1

Measured: log2 ratio of Biotin-Ahx-Ub-VS probe labelling

Chain of OTUB1 (Q96FW1 whole entry): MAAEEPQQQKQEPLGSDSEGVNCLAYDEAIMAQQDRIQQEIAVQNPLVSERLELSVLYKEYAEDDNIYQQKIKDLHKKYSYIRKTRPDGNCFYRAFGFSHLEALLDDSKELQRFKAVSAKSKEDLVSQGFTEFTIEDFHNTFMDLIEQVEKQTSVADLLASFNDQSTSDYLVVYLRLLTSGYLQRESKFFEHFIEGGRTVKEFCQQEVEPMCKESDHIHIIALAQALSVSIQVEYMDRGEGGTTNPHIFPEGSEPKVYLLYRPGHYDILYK
Chain of ATXN3 (P54252 whole entry): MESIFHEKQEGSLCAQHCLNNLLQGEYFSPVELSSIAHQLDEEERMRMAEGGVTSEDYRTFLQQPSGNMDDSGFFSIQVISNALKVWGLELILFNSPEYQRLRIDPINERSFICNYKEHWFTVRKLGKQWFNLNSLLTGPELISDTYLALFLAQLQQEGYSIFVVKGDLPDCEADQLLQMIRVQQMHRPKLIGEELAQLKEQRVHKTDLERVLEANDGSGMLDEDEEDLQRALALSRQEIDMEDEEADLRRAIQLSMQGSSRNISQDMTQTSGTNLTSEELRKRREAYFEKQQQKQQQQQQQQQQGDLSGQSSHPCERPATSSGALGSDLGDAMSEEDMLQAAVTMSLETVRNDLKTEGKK
Chain of EIF3F (O00303 whole entry): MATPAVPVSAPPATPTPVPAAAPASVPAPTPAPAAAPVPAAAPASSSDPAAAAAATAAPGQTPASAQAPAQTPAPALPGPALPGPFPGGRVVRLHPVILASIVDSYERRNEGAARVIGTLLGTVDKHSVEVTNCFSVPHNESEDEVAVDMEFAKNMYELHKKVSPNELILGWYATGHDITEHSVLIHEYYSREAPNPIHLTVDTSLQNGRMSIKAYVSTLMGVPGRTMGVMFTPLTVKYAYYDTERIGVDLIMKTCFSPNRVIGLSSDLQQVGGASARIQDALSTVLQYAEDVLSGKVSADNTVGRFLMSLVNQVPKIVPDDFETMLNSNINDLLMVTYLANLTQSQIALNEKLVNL
Chain of EIF3H (O15372 whole entry): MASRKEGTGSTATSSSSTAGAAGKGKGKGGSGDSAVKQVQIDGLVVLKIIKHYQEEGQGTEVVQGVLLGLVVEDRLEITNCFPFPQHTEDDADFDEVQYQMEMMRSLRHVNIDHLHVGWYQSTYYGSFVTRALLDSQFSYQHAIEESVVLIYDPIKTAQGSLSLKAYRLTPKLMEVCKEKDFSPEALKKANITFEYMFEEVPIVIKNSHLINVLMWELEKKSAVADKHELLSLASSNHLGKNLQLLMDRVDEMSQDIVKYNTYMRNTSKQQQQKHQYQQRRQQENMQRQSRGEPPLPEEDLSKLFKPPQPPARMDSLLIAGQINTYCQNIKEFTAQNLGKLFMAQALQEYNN

Cc1cc(Cl)ccc1NC(=O)CCl
inactive: ALG13 -0.00605 | ATXN3 -0.0857 | EIF3F 0.0767 | EIF3H 0.0385 | FAM105A 0.174 | OTUB1 -0.116 | OTUD4 -0.0791 | OTUD5 -0.0787
active: BAP1 -3.02
